D3 ag – activates the human D3 dopamine receptor; D3R DiscoveRx beta-arrestin cells, luminescence, 90 min; P35462; 410,000 compounds, 0.58% hits; AID 652048; max activation, %; in the data active = max activation above about 30%
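Agonist mode: compounds and dopamine controls were applied to plated cells for 90 min at 37 degrees C after an overnight attachment at 1500 cells/well. Luminescent read-out followed 30 - 60 minutes at room temperature with DiscoveRx detection reagent.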
D1 antagonist – antagonists of human D1 dopamine receptor; activity change, negative = inhibition, % at 10 µM; 360,000 compounds, 3.2% hits; AID 504652; HEK293 TREx D1 cells, calcium flux, dopamine EC80; active compounds read low; P21728; in the data active = activity change below about -30%
Target sequence (P21728 whole entry, looked up): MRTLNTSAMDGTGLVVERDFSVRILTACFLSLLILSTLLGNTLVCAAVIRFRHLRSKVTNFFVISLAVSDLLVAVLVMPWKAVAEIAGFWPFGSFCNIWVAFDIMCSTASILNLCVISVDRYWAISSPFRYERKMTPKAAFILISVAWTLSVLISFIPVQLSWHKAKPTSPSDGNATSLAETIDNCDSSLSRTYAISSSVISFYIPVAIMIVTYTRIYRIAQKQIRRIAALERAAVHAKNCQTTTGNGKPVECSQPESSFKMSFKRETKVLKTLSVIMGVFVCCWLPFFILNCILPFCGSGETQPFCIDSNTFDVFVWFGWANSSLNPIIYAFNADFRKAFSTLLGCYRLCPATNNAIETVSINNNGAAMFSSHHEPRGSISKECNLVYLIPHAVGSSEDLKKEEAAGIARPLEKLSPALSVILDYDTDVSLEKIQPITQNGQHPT
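Using tetracycline-induced force-coupled D1 Hek293 cells and a calcium dye, signals were followed for 180 s after compound, then for 180 s after EC80 dopamine, to detect inhibitors.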
D1 agonist – agonists of human D1 dopamine receptor; 360,000 compounds, 1% hits; P21728; activation, % at 2 µM; HEK293 T-REx D1 cells, calcium flux, agonist mode; in the data active = activation above about 30%
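Inducible HEK293 T-REx D1 cells, force-coupled to calcium signalling, were plated at 4000 cells/well with tetracycline and held overnight at 30 C. After no-wash calcium dye loading, compound-evoked calcium rise over 180 s flagged agonists.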
D1 potentiator – human D1 dopamine receptor positive modulation | HEK293 TREx D1 cells, calcium flux, dopamine EC20 potentiation | potentiation, % at 10 µM | 360,000 compounds, 0.036% hits | AID 504651; in the data active = potentiation above about 30%
D3 antag – blocks the human D3 dopamine receptor | max response, negative = inhibition, % | P35462 | D3R cells, DiscoveRx beta-arrestin luminescence, antagonist mode; active compounds read low | 360,000 compounds, 2.5% hits; in the data active = max response below about -50%; inconclusive = no clear call, values can overlap the other calls
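Cells plated overnight at 1500 cells/well, then exposed to library compounds with dopamine controls for 90 minutes at 37 degrees C. DiscoveRx reagent added for 30–60 minutes at room temperature; luminescence read, quantitative HTS format.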
A number is an active result; 0 = inactive; ? = inconclusive; - = not tested or not shown; ! = a repeat was not active. A selection: hits, their analogues and other compounds. The true share with any hit is near 6%.

SMILES	D3 ag	D1 antagonist	D1 agonist	D1 potentiator	D3 antag
CCN1CCC(O)(/C=C/c2ccc(C(C)C)cc2)C(C(=O)/C=C/c2ccc(C(C)C)cc2)C1 (centres undefined)	0	-	-	-	-66
CC(C)(C)C1CCc2c(sc(NC(=O)C3CC=CCC3C(=O)O)c2C#N)C1 (centres undefined)	0	-39.6	0	0	0
CC(C)c1nnc(NC(=O)c2cccs2)s1	0	-52.6	0	0	0
CC1CCCN(S(=O)(=O)c2cnc[nH]2)C1 (centres undefined)	32.6	0	0	0	0
O=S(=O)(Nc1ccc(Cl)cn1)c1ccc(Cl)cc1	0	0	0	0	0
CS(=O)(=O)c1ccc(S(=O)CC(=O)OCc2ccccc2)c([N+](=O)[O-])c1 (centres undefined)	0	0	0	0	-90
CN(C)S(=O)(=O)n1cc(/C=C(\NC(=O)c2ccccc2F)C(=O)NCCCn2ccnc2)c2ccccc21	0	-38!	0	0	0
O=C(C1CCN(c2ncnc3c2nc2n3CCCCC2)CC1)N1CCN(c2ccc(Cl)cc2)CC1	0	0	0	0	-
Cc1ccc2nc(SCC(=O)NC(=O)NCc3ccco3)[nH]c2c1	0	0	0	0	0
Cc1cccc(NC(=O)CCN2CCN(c3ccccc3F)CC2)c1	39	0	0	0	-
CC(C)(C)C(=O)NC1=NN(c2c(Cl)cc(Cl)cc2Cl)C(=O)C1	0	0	0	0	-59
O=C(C1CCC(Cn2c(=O)c3sccc3n(Cc3cccc(F)c3)c2=O)CC1)N1CCOCC1 (centres undefined)	0	0	0	0	-
Cc1cc(C(=O)NCCc2ccc(S(N)(=O)=O)cc2)c(C)o1	0	-31	0	0	0
CC[N+]1(CC)CCC(=C(c2ccccc2)c2ccccc2)C1C (centres undefined)	0	-	-	-	-
Cc1ccc(S(=O)(=O)N2CCOCC2)cc1NC(=O)CNCc1ccccc1Cl	35	0	0	0	0
O=C1NC(=S)N/C1=C\c1ccc(Oc2ccc(C(F)(F)F)cc2[N+](=O)[O-])c(Cl)c1	0	-51.6	0	0	0
COCCCn1c(SCc2nnc(-c3ccccc3)o2)nc2sc3c(c2c1=O)CCC3	0	0	0	0	0
COc1ccc(CNC(=O)C(C)Sc2ccc(C)cc2)cc1 (centres undefined)	0	0	0	0	0
CC(C)C(=O)Nc1cccc(-c2cnc3ccccc3n2)c1	0	0	0	0	0
COc1ccccc1N=Cc1nc(-c2ccccc2)oc1OC(C)=O	0	0	0	0	-55.6
Nc1c2c(nc3ccc(Br)cc13)N(C1CCCCC1)CC2	-	0	0	0	-
Cc1cccc(-n2ncc3c(Nc4ccc(Oc5ccc(Cl)cc5)cc4)ncnc32)c1	0	0	0	0	-
CCOc1ccc(CN2C(=O)c3ccccc3C2C(=O)NC(C)CC)cc1OC (centres undefined)	0	0	0	0	-63
CCN(Cc1ccccc1)C(=O)CCCOc1ccccc1	0	0	0	0	0
Cc1ccc(-n2nnc3c(=O)n(Cc4cc(C)ccc4C)cnc32)cc1	0	0	0	0	-67.9
SMILES	D3 ag	D1 antagonist	D1 agonist	D1 potentiator	D3 antag
CC(=O)n1cc(N(C(=O)CCl)c2ccc(Cl)cc2)c2ccccc21	0	0	0	0	-57.9
COc1ccccc1N=c1oc2cc(O)ccc2cc1C(N)=O	0	0	0	0	-54
Cc1cccc(-c2nc(-c3ccncc3)no2)c1	0	0	0	0	0
Cc1ccc(S(=O)(=O)NCCN2CCN(S(=O)(=O)c3ccccc3Cl)CC2)cc1	0	-53	0	0	0
Cc1nn(CC(=O)Nc2ccc3c(c2)OCO3)c(C)c1Cl	0	0	0	0	0
COc1cc(/C=C2\SC(=S)N(CCC(=O)Nc3ccccc3)C2=O)cc(OC)c1OC	0	0	46	0	0
Cc1ccc2c(CC(=O)Nc3cc(C(F)(F)F)ccc3Cl)coc2c1C	0	0	0	0	-
O=[N+]([O-])c1ccc(N2CCN(Cc3ccc([N+](=O)[O-])o3)CC2)cc1	0	-33	0	0	0
Cc1ccc(/C=C/c2onc(C)c2S(=O)(=O)N2CCC(C(=O)Nc3cccc(C#N)c3)CC2)cc1	0	0	0	0	-
Cc1ccc(CN2CCCn3nc(C(=O)NCc4ccc(OC(C)C)cc4)cc3C2=O)cc1	0	0	0	0	-
COc1ccc(-n2cnc3cc(NS(=O)(=O)c4ccccc4)ccc32)cc1	0	0	0	0	-87.1
NC1=NC[C@H](Cc2ccccc2)N1CCc1cccc(F)c1	0	-37	0	0	0
CN(Cc1ccccc1)C(=O)Nc1c(Cl)cccc1Cl	0	-	-	-	-51
O=C(Nc1ccncc1)c1cc(-c2cccc(Br)c2)nc2ccccc12	31	0	0	0	0
CCn1c(SCc2ccccc2)nc2c1c(=O)[nH]c(=O)n2C	0	0	0	0	0
O=c1[nH]c(SCc2c(F)cccc2Cl)nc2c1CCC2	0	0	0	0	-
COc1cccc(NC(=O)c2ccc(NCCCN3CCC(C)CC3)c([N+](=O)[O-])c2)c1	0	0	0	0	-54
O=C(Nc1ccc2c(c1)OCO2)C1CC(c2cccc(Br)c2)=NO1 (centres undefined)	0	-38	0	0	0
COc1cc(OC)c(NC(=O)Nc2cccc(OCc3cc(=O)n4ccccc4n3)c2)cc1Cl	0	-40	0	0	-
COc1ccc(CC(=O)OCC(=O)c2ccc(OC)c(OC)c2)cc1	0	-31	0	0	0
O=C(Nc1ccc(CN2CCCCC2)cc1)Nc1ccccc1Cl	0	0	0	0	-52.2
OC(CN1CCc2ccccc2C1)c1ccccc1 (centres undefined)	0	0	0	0	0
CC(=O)CC1(C)OC(N)=C(C#N)C1(C#N)C#N (centres undefined)	0	-30	0	0	0
CCn1c(=O)cc(OCC(=O)N2CCN(c3ccc(C)cc3)C(C)C2)c2ccccc21 (centres undefined)	0	0	0	0	-
COc1ccc(N2CC(NC(=O)/C=C\c3ccc4c(c3)OCO4)CC2=O)cc1 (centres undefined)	0	-	0	0	-
SMILES	D3 ag	D1 antagonist	D1 agonist	D1 potentiator	D3 antag
COc1ccc(NCC(=O)Nc2cccc(S(=O)(=O)N3CCCC3)c2)cc1Cl	0	-	-	-	0
Cc1cc(C)c(C2C(C#N)=C(N)Oc3n[nH]c(C)c32)cc1CN1CCOCC1 (centres undefined)	0	0	0	0	-60
CCOC(=O)c1c(-c2ccc(C)o2)csc1NC(=O)CN1CCN(CC)CC1	0	0	0	0	-106
Oc1ccc(COC2CCCC2)c2cccnc12	-	0	0	0	-
COc1ccc([C@H]2CC(=O)C=C(c3ccc(C(=O)O)cc3)C2)cc1OC	30.5	-	0	0	0
CC(=O)N1CCc2c(sc3c2c(=O)n(-c2ccccc2)c(=O)n3CC(=O)c2ccc(Cl)cc2)C1	0	0	0	0	-
